# Out of some 2,100 compounds screened, about 650 (31%) were called active. Roughly 16% stayed inconclusive and do not appear here. Calls come from the whole dose curve; as a rule, active = well fitted inhibition curve with a large enough effect; inconclusive = small, poorly fitted or top-dose-only effect; inactive = flat fitted curve, though single readings scatter. The list shows a part of the results. A call without a number means that no potency is given here.
# Assay: qHTS for inhibitors of Vif-A3G interactions: Cherry picks; note: nearly all actives have a fitted effect of over 80% in size
# Settings: HeLa A3G-eYFP + Vif (tagged APOBEC3G with the HIV-1 protein that degrades it), 24 h; Potency: eYFP fluorescence increase; series mostly up to 36.9 µM
# Procedure, shortened: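 Cherry-picked compounds tested at several concentrations on A3G-eYFP/Vif HeLa cells for 24 hours; loss of Vif-driven degradation read as eYFP fluorescence by cytometric plate imaging, 488 nm excitation, 500-530 nm emission.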
# Potency is the fitted concentration of half-maximal effect.
row,Structure (SMILES),Potency
1,CC(=O)Nc1ccc(-c2ccnc3c2CC(C)(C(=O)NCc2ccco2)O3)cc1 (configuration not stated),inactive
2,CCCCn1c(N)c(N(Cc2ccccc2OC)C(=O)c2ccc([N+](=O)[O-])s2)c(=O)[nH]c1=O,inactive
3,COc1ccc2nc(N3C(=O)/C(=C/c4ccccc4)NC3=S)sc2c1,3.66 µM (active)
4,COc1ccc(-c2n[nH]c(C)c2-c2ccc(OC)c(OC)c2)c(O)c1,inactive
5,Cc1ccc(NC(=O)CSc2ccccc2NC(=O)c2cccc(Cl)c2)cc1Cl,inactive
6,CCS(=O)(=O)C1=NN2C(=N)/C(=C\c3ccc(SCc4ccco4)o3)C(=O)N=C2S1,inactive
7,COc1ccc2nc3ccccc3nc2c1NC(=O)c1ccc(Cl)cc1Cl,2.8 µM (active)
8,COc1cccc(Nc2nc(Nc3ccc(Cl)c(C(=O)O)c3)nc(C)c2[N+](=O)[O-])c1,inactive
9,COc1ccc(S(=O)(=O)NCc2ccccn2)cc1NC(=O)c1ccc(C)cc1,inactive
10,O=[N+]([O-])c1cc(O)c2ncccc2c1,inactive
11,COC(=O)c1sccc1S(=O)(=O)N(CC(=O)Nc1cc(F)ccc1F)c1ccc(C)c(C)c1,inactive
12,N#Cc1c(C(F)(F)F)cc(-c2ccccc2)nc1SCc1nc(N)nc(N2CCOCC2)n1,8.2 µM (active)
13,CCOc1ccc(C(=O)Nc2cc(-c3nc4ccccc4[nH]3)ccc2Cl)cc1[N+](=O)[O-],inactive
14,COc1cc(-c2noc(C)c2C#Cc2ccc(N)cc2)cc(OC)c1OC,inactive
15,Cc1cccc(C(=O)NC(=S)N2CCc3ccccc3C2)c1,inactive
16,CC(=O)N/N=C/c1cc(C(C)C)cc(/C=N/NC(C)=O)c1O,23.1 µM (active)
17,CC(C)(C)c1ccc(Oc2ccc(NC(=O)c3ccccc3C(=O)O)cn2)cc1,inactive
18,CC1(C)COC(Cn2c3ccccc3c3ccccc32)O1 (configuration not stated),inactive
19,O=S(=O)(Nc1ccc(C(O)(C(F)(F)F)C(F)(F)F)cc1)c1ccc(Cl)c2nonc12,inactive
20,Cc1cc(N/N=C/c2ccc([N+](=O)[O-])o2)nc2ccccc12,20.6 µM (active)
21,Cc1ccc(/C=N/NC(=O)c2cc(-c3ccccc3)nc3ccccc23)o1,inactive
22,O=C1CC(c2ccccc2)Cc2[nH]c(=O)c(-c3nc(-c4cccc(Cl)c4)cs3)cc21 (configuration not stated),inactive
23,CCN1C(=O)/C(=C/C=C2\N(CC)c3cc(S(=O)(=O)N(C)C)ccc3N2c2ccccc2)SC1=S,4.44 µM (active)
24,O=C1C=CC(O)(c2cc(=O)c3c(O)cc(O)cc3o2)C=C1,inactive
25,Cc1ccc(SC2=C(Sc3ccc(C)cc3)C(=O)c3ccccc3C2=O)cc1,16.4 µM (active)
26,CCOC(=O)CSC1=C(C#N)C(c2ccc(C)s2)CC(=O)N1 (configuration not stated),inactive
27,CCn1c(O)c(/C=N/N=C/c2ccc(OC)cc2)c2cc(C3=NNC(=O)CC3)ccc21,5.8 µM (active)

# Source: PubChem BioAssay AID651812 (National Center for Advancing Translational Sciences (NCATS), 2012)
